# Measured values as given in PubChem BioAssay AID2540 (Sanford-Burnham Center for Chemical Genomics, 2010).
# In all, about 330,000 compounds went through this assay and about 4,100 (1.2%) were called active. Rule as the data show it: active = inhibition above about 50%; inactive = the rest. What follows is part of a selection rich in actives, with near analogues and random picks from the rest.
# Target: Sentrin-specific protease 8 (Homo sapiens) (UniProt Q96LD8)
# Test: blockers of human SENP8 peptidase activity – biochemical, luminescence, primary screen (AID 2540)
# Conditions: purified SENP8, Z-RLRGG-aminoluciferin cleavage, at 10 µM, active compounds read high
# Sequence of Sentrin-specific protease 8 (Homo sapiens) (Q96LD8 whole entry, looked up): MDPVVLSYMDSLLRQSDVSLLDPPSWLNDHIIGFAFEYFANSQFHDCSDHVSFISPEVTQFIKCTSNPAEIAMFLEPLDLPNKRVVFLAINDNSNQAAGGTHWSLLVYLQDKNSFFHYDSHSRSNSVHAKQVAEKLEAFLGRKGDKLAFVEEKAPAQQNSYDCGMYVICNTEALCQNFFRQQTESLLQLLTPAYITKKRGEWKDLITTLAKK
row,SMILES,inhibition
1,CCCOc1ccc(C2=CSC3=NCCN23)cc1Cl,-25.9% (inactive)
2,CCN(C(=O)COC(=O)CCC(=O)c1cccs1)C1CCCCC1,-2.61% (inactive)
3,COc1ccc(N2C(=O)CCC(C(=O)Nc3ccccn3)C2c2ccc(OC)c(OC)c2)cc1 (stereo not drawn),-4.67% (inactive)
4,O=C(Nc1ccn(Cc2ccccc2)n1)c1n[nH]c([N+](=O)[O-])c1Cl,97.2% (active)
5,CC1CCC2(CC1)NC(=O)N(CC(=O)c1cccn1C)C2=O (stereo not drawn),-3.15% (inactive)
6,O=C(Nc1ccc2ccccc2c1)/C(=C\c1ccc2c(c1)OCO2)NC(=O)c1ccco1,10.3% (inactive)
7,Cc1ccc(NC(=O)CSc2nnc(CNC(=O)c3ccccc3F)o2)cc1,0.136% (inactive)
8,O=C(COC(=O)c1ccncc1)c1ccccc1,-23.2% (inactive)
9,COc1ccc(-n2nnnc2CNC(=O)c2ccc3ccccc3c2)cc1,-10.6% (inactive)
10,COc1cccc(C(=O)c2cc3ccc(O)cc3oc2=O)c1,96.9% (active)
11,CC(C)N(C(=O)Cn1cc(S(=O)(=O)CC(=O)N2CCOCC2)c2ccccc21)C(C)C,-2.24% (inactive)
12,CC(=O)Nc1ccc(S(=O)(=O)N2CCn3cccc3C2C)cc1 (stereo not drawn),-4.04% (inactive)
13,Nc1ncc(-c2cc3ccccc3oc2=O)s1,84% (active)
14,CCOc1ccc(S(=O)(=O)N2CCC(C(=O)NCC(=O)Nc3cccc(Cl)c3C)CC2)cc1,3.22% (inactive)
15,CC(C)CCN1C(=O)c2ccc(C(=O)Nc3cccc(S(N)(=O)=O)c3)cc2C1=O,-8.58% (inactive)
16,Cc1nnc2n1N=C(c1ccccc1)CS2,1.54% (inactive)
17,COc1cc2ccccc2cc1C(=O)Nc1nc(C)c(C(C)=O)s1,-0.787% (inactive)
18,O=C(NCCc1cccc(F)c1)C1CCCN(c2nc3ccccc3s2)C1 (stereo not drawn),12.2% (inactive)
19,COc1cc(NC(=O)COC(=O)c2ccc([N+](=O)[O-])s2)cc(OC)c1OC,63.8% (active)
20,COc1ccc(CNC(=O)COC(=O)c2c(C)nn(-c3ccccc3)c2C)cc1OC,-2.1% (inactive)
21,CC(C)Oc1ccc(C(=O)NCC(=O)Nc2ccc3c(c2)CCC3)cc1,6.91% (inactive)

row,SMILES,inhibition
1,Cc1c(C(=O)N(C)CCc2cnn(C)c2)oc2c(F)cccc12,3.74% (inactive)
2,CCOc1ccc(C(=O)Nc2cccc(SC)c2)cc1,82.4% (active)
3,NC1=NN(c2cccc(C(=O)O)c2)C(=O)C1,-5.54% (inactive)
4,CCOc1ccccc1N1C(=O)CC(Sc2nccc(C)n2)C1=O (stereo not drawn),1.56% (inactive)
5,COc1ccccc1CNC(=O)[C@@H]1CCCN1C(=O)[C@@H]1Cc2ccccc2CN1C(=O)OC(C)(C)C,-1.1% (inactive)
6,Cc1ccccc1Nc1nc(N)nc(COC(=O)CCC(=O)c2ccc(F)cc2)n1,-5.5% (inactive)
7,COc1ccc2c(c1)C=CC1(O2)N(CCO)c2ccccc2C1(C)C (stereo not drawn),0.788% (inactive)
8,Cc1c(CC(=O)NCC(=O)NCC(=O)O)c(=O)oc2cc3oc4c(c3cc12)CCCC4,-13.4% (inactive)
9,COc1ccccc1NC(=O)CCC(=O)OC(C)C(=O)c1ccccc1 (stereo not drawn),-4.92% (inactive)
10,O=C(COc1ccccc1Cl)Nc1ccc(C(=O)c2ccc(C(=O)O)cc2)cc1,2.39% (inactive)
11,C=CCN(c1ccc(C(=O)Nc2cc(C)cc(C)c2)cc1)S(C)(=O)=O,3.93% (inactive)
12,CCOC(=O)C(C)n1cnc2c(nnn2-c2cccc(OC)c2)c1=O (stereo not drawn),-4.12% (inactive)
13,COc1ccccc1OC(C)C(=O)Nc1ccc(S(=O)(=O)Nc2nccs2)cc1 (stereo not drawn),-3.08% (inactive)
14,O=C(O)c1ccccc1OCc1ccccc1Cl,1.22% (inactive)
15,O=[N+]([O-])c1cc(S(=O)(=O)NCCc2ccccn2)ccc1Cl,-1.07% (inactive)
16,Cc1ccc(NC(=O)CN(C)C(=O)c2ccc(Cl)c(S(=O)(=O)NCc3ccco3)c2)cc1,-1.14% (inactive)
17,O=C(Nc1cccc2cccnc12)c1cccc(Cl)c1,8.84% (inactive)
18,O=c1[nH]c(CCl)nc2cc(-c3ccc(Cl)cc3)sc12,90.6% (active)
19,O=C(c1ccc(CSc2ccccc2)cc1)N1CCCCCC1,64.4% (active)
20,CCN(C(=O)CSc1nnc(-c2ccncc2)o1)c1ccccc1,-5.88% (inactive)
21,O=C(CCN1C(=O)c2ccccc2C1=O)NNC(=O)c1ccc(Cl)cc1Cl,-11.3% (inactive)

row,SMILES,inhibition
1,CC(=O)c1ccc(S(=O)(=O)NC2CC(=O)N(c3ccc4c(c3)OCCO4)C2)cc1 (stereo not drawn),-4.2% (inactive)
2,O=C(OCc1ccccc1F)c1ccc2c(c1)OCCO2,80.2% (active)
3,CC12CCC(=O)N1C(C(=O)Nc1ccc(F)c(F)c1F)CS2 (stereo not drawn),-5.83% (inactive)
4,C/C(=N\NC(=O)CNC(=O)C(c1ccccc1)c1ccccc1)c1ccc(C)cc1,-7.34% (inactive)
5,CCCCn1c(N)c(N(CC(C)C)C(=O)C2CSC3(C)CCC(=O)N23)c(=O)[nH]c1=O (stereo not drawn),-4.36% (inactive)
6,Fc1cccc(Cl)c1COc1ccc(-c2nnco2)cc1,-0.803% (inactive)
7,O=C(N/N=C/c1ccc([N+](=O)[O-])cc1)C(=O)N1CCCC1,-9.06% (inactive)
8,O=C(Oc1ccc(-c2nc(-c3ccccn3)no2)cc1)c1ccccc1,97.3% (active)
9,Clc1ccc(-c2cc(-c3ccccn3)on2)c(Cl)c1,98% (active)
10,C[C@H](NC(=O)C1CCN(S(=O)(=O)c2ccccc2)CC1)C(=O)NCc1ccccc1,-3.77% (inactive)
11,NC1=NC(=O)C(Cc2cccc(Cl)c2)S1 (stereo not drawn),-2.31% (inactive)
12,NC(=O)[C@H]1CC2(CC(c3cccc(NC(=O)[C@H]4CCC(=O)N4)c3)=NO2)CN1C(=O)c1ccccc1C(=O)c1ccccc1 (stereo partly drawn),2.84% (inactive)
13,Cc1cc(N2CCOCC2)nc(-c2ccc(Br)cc2)n1,-13.3% (inactive)
14,Cc1ccc(NC(=O)c2cc(-c3ccccc3O)n[nH]2)cc1C,-13.8% (inactive)
15,COc1ccc(N(Cc2ccc(N(C)C)cc2)C(=O)c2ccc(S(C)(=O)=O)cc2)cc1,7.56% (inactive)
16,CC(=O)c1cccc(NC(=O)c2cc(C)nn2-c2ccccc2)c1,-2.45% (inactive)
17,CCCCCc1ccc(-c2cn(Cc3ccc4ccccc4c3)nn2)cc1,-9.63% (inactive)
18,COc1ccc(CNC(=O)COc2ccccc2C(=O)c2cnn(-c3ccccc3)c2)cc1OC,55.6% (active)
19,COCC(C)NC(=O)COc1nncc2ccccc12 (stereo not drawn),-1.01% (inactive)
20,O=C(COC(=O)c1ccccn1)NNC(=O)c1ccc([N+](=O)[O-])cc1,-16.2% (inactive)
21,Fc1ccc(COc2ccc(-c3nnco3)cc2)cc1,52.5% (active)
